Where “and” joins values, the source holds several entries; their conditions need not be identical. Equal entries are not always repeated. Among all 5,500 compounds or so, about 2,000 (36%) were called active. Inconclusive results (about 18%) are left out. Rule as the data show it: active = normalized growth mostly below about 0.91 (no sharp cut-off); inconclusive = no clear call, values can overlap the other calls; inactive = mostly above about 0.92. The list shows a part of the results.
Assay: chemical genetic growth profiling, strain panel (AID 1159580);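 also: tested at 20 µM; growth read once vehicle control cultures reached saturation at 30 °C; 1 = growth at the plate median or of vehicle wells; lower values mean less growth of the strain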
Details: S. cerevisiae deletion strains, growth OD

## C/C(=C\CO)CC[C@H](C)CCC[C@H](C)CCCC(C)C
Locus YAL021C, strain ccr4, stronger effect = lower value
  normalized growth: 1.12 [resistant] (active)
Locus YAL026C, strain drs2, stronger effect = lower value
  normalized growth: 1.12 [resistant] (active)
Locus YAL030W, strain snc1, stronger effect = lower value
  normalized growth: 1.13 [resistant] (active)
Locus YBL061C, strain skt5, stronger effect = lower value
  normalized growth: 0.97 (inactive)
Locus YBR009C, strain hhf1, stronger effect = lower value
  normalized growth: 1.12 [resistant] (active)
Locus YBR021W, strain FUR4, stronger effect = lower value
  normalized growth: 1 (inactive)
Locus YBR023C, strain chs3, stronger effect = lower value
  normalized growth: 0.974 (inactive)
Locus YBR171W, strain sec66, stronger effect = lower value
  normalized growth: 1.11 (inactive)
Locus YBR229C, strain ROT2, stronger effect = lower value
  normalized growth: 1.04 (inactive)
Locus YBR231C, strain swc5, stronger effect = lower value
  normalized growth: 0.976 (inactive)
Locus YBR279W, strain paf1, stronger effect = lower value
  normalized growth: 0.993 (inactive)
Locus YCL011C, strain gbp2, stronger effect = lower value
  normalized growth: 1.14 [resistant] (active)
Locus YCL016C, strain dcc1, stronger effect = lower value
  normalized growth: 0.976 (inactive)
Locus YCL029C, strain bik1, stronger effect = lower value
  normalized growth: 1.08 (inactive)
Locus YCL061C, strain MRC1, stronger effect = lower value
  normalized growth: 1.11 [resistant] (active)
Locus YCL069W, strain vba3, stronger effect = lower value
  normalized growth: 1.11 [resistant] (active)
Locus YCR088W, strain abp1, stronger effect = lower value
  normalized growth: 1.12 [resistant] (active)
Locus YDL005C, strain med2, stronger effect = lower value
  normalized growth: 1.14 [resistant] (active)
Locus YDL035C, strain GPR1, stronger effect = lower value
  normalized growth: 1.07 (inactive)
Locus YDL040C, strain nat1, stronger effect = lower value
  normalized growth: 0.973 (inactive)
Locus YDL074C, strain BRE1, stronger effect = lower value
  normalized growth: 1.1 (inactive)
Locus YDL101C, strain DUN1, stronger effect = lower value
  normalized growth: 1.08 (inactive)
Locus YDL185W, strain tfp1, stronger effect = lower value
  normalized growth: 1.11 [resistant] (active)
Locus YDL192W, strain arf1, stronger effect = lower value
  normalized growth: 1.13 [resistant] (active)
Locus YDR001C, strain nth1, stronger effect = lower value
  normalized growth: 1.13 [resistant] (active)
Locus YDR069C, strain doa4, stronger effect = lower value
  normalized growth: 1.15 [resistant] (active)
Locus YDR101C, strain arx1, stronger effect = lower value
  normalized growth: 1.11 [resistant] (active)
Locus YDR137W, strain rgp1, stronger effect = lower value
  normalized growth: 0.93 (inactive)
Locus YDR150W, strain NUM1, stronger effect = lower value
  normalized growth: 1.1 [resistant] (active)
Locus YDR159W, strain sac3, stronger effect = lower value
  normalized growth: 1.05 (inactive)
Locus YDR162C, strain NBP2, stronger effect = lower value
  normalized growth: 1.11 (inactive)
Locus YDR195W, strain ref2
  normalized growth: 1.09 (inactive)
Locus YDR297W, strain sur2, stronger effect = lower value
  normalized growth: 1.13 [resistant] (active)
Locus YDR318W, strain mcm21, stronger effect = lower value
  normalized growth: 1.13 [resistant] (active)
Locus YDR334W, strain swr1, stronger effect = lower value
  normalized growth: 1.14 [resistant] (active)
Locus YDR335W, strain msn5, stronger effect = lower value
  normalized growth: 1.13 [resistant] (active)
Locus YDR388W, stronger effect = lower value
  normalized growth: 1.12 [resistant] (active)
Locus YDR392W, strain spt3, stronger effect = lower value
  normalized growth: 1.11 (inactive)
Locus YDR502C, strain sam2, stronger effect = lower value
  normalized growth: 1.16 [resistant] (active)
Locus YEL003W, strain gim4, stronger effect = lower value
  normalized growth: 1.13 [resistant] (active)
Locus YEL037C, strain rad23, stronger effect = lower value
  normalized growth: 1.13 [resistant] (active)
Locus YEL061C, strain CIN8 (second series), stronger effect = lower value
  normalized growth: 1.14 [resistant] (active)
Locus YEL061C, strain CIN8, stronger effect = lower value
  normalized growth: 1.09 [resistant] (active)
Locus YER015W, strain faa2, stronger effect = lower value
  normalized growth: 1.12 [resistant] (active)
Locus YER016W, strain bim1, stronger effect = lower value
  normalized growth: 0.97 (inactive)
Locus YER110C, stronger effect = lower value
  normalized growth: 1.14 [resistant] (active)
Locus YER111C, strain swi4, stronger effect = lower value
  normalized growth: 1.06 (inactive)
Locus YER155C, strain BEM2 (second series), stronger effect = lower value
  normalized growth: 1.07 (inactive)
Locus YER155C, strain BEM2, stronger effect = lower value
  normalized growth: 1.02 (inactive)
Locus YER167W, strain BCK2, stronger effect = lower value
  normalized growth: 1.01 (inactive)
Locus YFR010W, strain ubp6, stronger effect = lower value
  normalized growth: 1.18 [resistant] (active)
Locus YGL078C, strain dbp3, stronger effect = lower value
  normalized growth: 1.13 [resistant] (active)
Locus YGL086W, strain mad1, stronger effect = lower value
  normalized growth: 1.09 [resistant] (active)
Locus YGL167C, strain pmr1, stronger effect = lower value
  normalized growth: 0.962 (inactive)
Locus YGL173C, strain kem1, stronger effect = lower value
  normalized growth: 1.1 [resistant] (active)
Locus YGL227W, strain vid30, stronger effect = lower value
  normalized growth: 1.12 [resistant] (active)
Locus YGL240W, strain doc1, stronger effect = lower value
  normalized growth: 1.13 [resistant] (active)
Locus YGL248W, strain PDE1, stronger effect = lower value
  normalized growth: 1.06 (inactive)
Locus YGL253W, strain hxk2, stronger effect = lower value
  normalized growth: 1.12 [resistant] (active)
Locus YGR078C, strain PAC10, stronger effect = lower value
  normalized growth: 1.13 (inactive)
Locus YGR135W, strain pre9, stronger effect = lower value
  normalized growth: 1.15 [resistant] (active)
Locus YGR229C, strain SMI1, stronger effect = lower value
  normalized growth: 1.14 (inactive)
Locus YGR252W, strain gcn5, stronger effect = lower value
  normalized growth: 1.1 (inactive)
Locus YHR013C, strain ard1, stronger effect = lower value
  normalized growth: 0.945 (inactive)
Locus YHR027C, strain rpn1, stronger effect = lower value
  normalized growth: 1.14 [resistant] (active)
Locus YHR030C, strain SLT2, stronger effect = lower value
  normalized growth: 1.09 [resistant] (active) and 0.974 (inactive)
Locus YHR079C, strain IRE1 (second series), stronger effect = lower value
  normalized growth: 1.13 [resistant] (active)
Locus YHR079C, strain IRE1, stronger effect = lower value
  normalized growth: 0.966 (inactive)
Locus YHR094C, strain hxt1, stronger effect = lower value
  normalized growth: 1.14 [resistant] (active)
Locus YHR129C, strain ARP1, stronger effect = lower value
  normalized growth: 1.08 (inactive)
Locus YHR142W, strain chs7, stronger effect = lower value
  normalized growth: 1.09 (inactive)
Locus YHR200W, strain rpn10, stronger effect = lower value
  normalized growth: 1.13 [resistant] (active)
Locus YIL066C, strain RNR3, stronger effect = lower value
  normalized growth: 1.09 (inactive)
Locus YIL073C, strain SPO22, stronger effect = lower value
  normalized growth: 1.25 (inactive)
Locus YIL125W, strain kgd1, stronger effect = lower value
  normalized growth: 1.12 [resistant] (active)
Locus YIR030C, strain dcg1, stronger effect = lower value
  normalized growth: 1.13 [resistant] (active)
Locus YJL092W, strain hpr5, stronger effect = lower value
  normalized growth: 1.13 [resistant] (active)
Locus YJL095W, strain BCK1 (second series), stronger effect = lower value
  normalized growth: 1.02 (inactive)
Locus YJL095W, strain BCK1, stronger effect = lower value
  normalized growth: 1.1 (inactive) and 0.966 (inactive)
Locus YJL115W, strain asf1, stronger effect = lower value
  normalized growth: 1.14 [resistant] (active)
Locus YJL129C, strain trk1, stronger effect = lower value
  normalized growth: 1.09 (inactive)
Locus YJL134W, strain LCB3, stronger effect = lower value
  normalized growth: 1.09 [resistant] (active)
Locus YJL154C, strain vps35, stronger effect = lower value
  normalized growth: 1.13 [resistant] (active)
Locus YJL164C, strain tpk1, stronger effect = lower value
  normalized growth: 1.13 [resistant] (active)
Locus YJL166W, strain qcr8, stronger effect = lower value
  normalized growth: 1.13 [resistant] (active)
Locus YJL168C, strain set2, stronger effect = lower value
  normalized growth: 1.13 [resistant] (active)
Locus YJL187C, strain SWE1 (second series), stronger effect = lower value
  normalized growth: 1.1 (inactive)
Locus YJL187C, strain SWE1, stronger effect = lower value
  normalized growth: 1.07 (inactive)
Locus YJR043C, strain POL32, stronger effect = lower value
  normalized growth: 1.12 (inactive)

Reference: PubChem BioAssay AID1159580 (chemical genetic matrix, 2015)
